From PubChem BioAssay (EPA / NIEHS)
Results filed as inconclusive are left out. Active and inactive are the calls of the source. Rule for the calls: active = hit-call score of the fitted dose curve at least 0.9, where 1 is the maximum; inconclusive = response in the unintended direction; inactive = score below 0.9.

Test system: NCBI gene 100848466
Assay: NVS_NR_bPR: NovaScreen (NVS) Nuclear Receptor Binding Assay for bovine Progextron Receptor (PR) (AID 2283343);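 for AC50: actives lower bound radioligand signal below DMSO meaning displacement of the label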
Procedure: NVS_NR_bPR is a biochemical, single-readout assay that uses extracted gene-proteins from Bovine uterine membranes in a tissue-based cell-free assay. Measurements were taken 18 hours after chemical dosing in a 96-well plate.NVS_NR_bPR is one of one assay component(s) measured or calculated from the NVS_NR_bPR assay. It is designed to make measurements of radioligand binding, a form of binding reporter, as detected with scintillation counting signals by Lysate-based radiodetection technology.Data from the assay component NVS_NR_bPR was analyzed into 1 assay endpoint. This assay endpoint, NVS_NR_bPR, was analyzed in the positive analysis fitting direction relative to DMSO as the negative control and baseline of activity. Using a type of binding reporter, loss-of-signal activity can be used to understand changes in the binding as they relate to the gene PGR. Furthermore, this assay endpoint can be referred to as a primary readout, because the performed assay has only produced 1 assay endpoint. To generalize the intended target to other relatable targets, this assay endpoint is annotated to the nuclear receptor intended target family, where the subfamily is steroidal.
Binding assays used specific radioligands (tritiated, iodinated) with non-radioactive competitive displacement ligands in agonist or antagonist protocols (as indicated) and various reference compounds and inhibitors to titrate specific binding to receptors and transporters. Most enzyme assays (CYPs, kinases, phosphatases, proteases, HDACs) used recombinant protein and specific substrates (fluorescence mostly, some colorimetric and radioactive) and inhibitors, followed by a biochemical separation of substrate and product. All assays for the biochemical HTS were initially run in duplicate at a single concentration (10 uM for CYP450 assays and 25 uM for all others). […] Each assay was run with positive and negative controls, and concurrent controls on every plate. The follow-up (secondary) screen tested active chemical-pairs in concentration series, as well as a few additional assays not tested in the primary screen, some selected negative inactives, and several cases re-run in the concentration series for confirmatory purposes.

outcome, inactive:
CCCCOC(=O)c1ccc(O)cc1
CCCCCCCCOC(=O)c1cc(O)c(O)c(O)c1
Cc1ccc2oc(CN(Cc3ccccc3)C(=O)Nc3c(F)cc(F)cc3F)c(-c3ccc(Cl)cc3)c2c1

AC50, active:
CCN(Cc1cccnc1)C(=O)c1cccc(Cl)c1[C@]1(C)C(=O)N(Cc2ccc(OC)cc2OC)c2ccc(Cl)cc21 2.77 µM
C[C@]12CC[C@@H]3c4ccc(O)cc4CC[C@H]3[C@@H]1CC[C@H]2O 0.0988 µM
CN(C[C@@H](CC[N+]12CCC(C3CCCCC3)(CC1)CC2)c1ccc(Cl)c(Cl)c1)C(=O)c1cc(C(F)(F)F)cc(C(F)(F)F)c1 41.5 µM
Cc1c2ccccc2c(C)c2c1ccc1ccccc12 9.4 µM
Cc1cc(F)ccc1-c1cc(N2CC[C@@H](O)[C@H]2CO)ncc1N(C)C(=O)C(C)(C)c1cc(C(F)(F)F)cc(C(F)(F)F)c1 11.3 µM
CN(C)c1ccc(C(=C2C=CC(=[N+](C)C)C=C2)c2ccc(N(C)C)cc2)cc1 4.43 µM
CC/C(=C(/CC)c1ccc(O)cc1)c1ccc(O)cc1 9.68 µM
